# AMA1-RON2 inh: inhibitors of Plasmodium falciparum AMA1-RON2 interaction. AID 720542. Potency, µM (highest dose often 58.2 µM), most hits filed as inhibitors. hit rate 0.2% among 360,000. AlphaScreen AMA1-biotinylated RON2 peptide binding; active = well fitted inhibition curve with a large enough effect; inconclusive = small, poorly fitted or top-dose-only effect; inactive = no such curve, though single readings can be large or run the other way; also: nearly all actives have a fitted effect of over 45% in size
#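 AMA1 (3D7) with his tag at 25 nM final met compounds first, then biotinylated RON2 peptide at 25 nM; detection used donor plus acceptor beads, 10 µg/mL apiece, read by AlphaScreen after 30 min at room temperature.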
# Lassa entry inh: blocks Lassa virus binding to or entry into cells; Lassa virus pseudotype entry inhibition, cell reporter; AID 540256; Potency, µM (doses to about 37.9 µM), actives largely listed as inhibitors; hit rate 1.2% among 300,000; calls by dose curve; tested in HEK293 cells; also: nearly all actives have a fitted effect of over 50% in size
# CHX counter: affects cycloheximide protein synthesis inhibition readout, counter-screen; cell reporter, cycloheximide protein synthesis inhibition counterscreen; max response, %; hit rate 12% among 300,000; in the data active = max response mostly above about 13%, no sharp cut-off; inactive = mostly below about 14%; also: read at 38.3 µM for the half of the compounds with a filed dose
# MARV entry inh: Marburg virus entry inhibition; Potency, µM (doses to about 37.8 µM), hits mostly inhibitors; hit rate 1.8% among 300,000; Marburg virus pseudotyped entry inhibition, cell reporter; calls by dose curve; tested in HEK293 cells
# Shiga toxin inh: blocks Shiga toxin action in Vero cells | Vero cells, Shiga toxin protein synthesis inhibition reporter | inhibition, % at 38.7 µM | hit rate 9.2% among 290,000; in the data active = inhibition mostly above about 28%, no sharp cut-off; inactive = mostly below about 43%
# Numbers stand for hits; – = inactive; ? = inconclusive; · = not tested or not shown; [ ] = another dose, or the depositor's remark. The entries come from a sample that favours hits as a whole.
SMILES,AMA1-RON2 inh,Lassa entry inh,CHX counter,MARV entry inh,Shiga toxin inh
CCOc1ccc(C(=O)NCC(=O)Nc2ccc(N3CCOCC3)cc2)cc1OCC,–,·,21,·,124
CN(Cc1ccccc1)C1CCN(Cc2ccccc2[N+](=O)[O-])CC1,–,–,–,?,·
Fc1cccc2sc(Nc3nc4c(F)cccc4s3)nc12,–[2.32 µM],–,63,?,38
O=C(CNC(=O)C1CC(=O)N(c2cccc3ccccc23)C1)Nc1ccccc1Br (stereo not given),–,·,·,·,·
COCCn1c(-c2ccc(SC)cc2)nc2c1c(=O)[nH]c(=O)n2CC(C)C,–,?,24.4,–,–
CS(=O)(=O)c1cccc(C(=O)Nc2cccc(-c3nc4ccccc4[nH]3)c2)c1,–,?,–,–,–
COc1cccc(NC(=O)C2CCN(c3ncccn3)CC2)c1,–,–,11.1,–,25.3
CC1CCCCN1CC(=O)Nc1ccc(N2CCCCCC2)cc1 (stereo not given),28µM,–,–,?,–
CCOc1ccccc1CNC(=O)C1CCN(S(=O)(=O)c2c(C)noc2/C=C/c2ccccc2F)CC1,·,–,·,·,·
COc1cc(NC(=O)C2CC(c3ccccc3Cl)=NO2)cc(OC)c1OC (stereo not given),–,·,–,·,–
Cc1noc(C(=O)Nc2ccc(F)cc2F)c1Cl,–,–,31,–,–
C=C1CCN(C(CC(C)C)C(=O)NCCCc2ccccc2)S(=O)(=O)c2ccccc21 (stereo not given),·,·,–,·,–
Clc1ccccc1CSc1ncn(-c2ccccc2)n1,–,?,42,?,70
C/C(CC(=O)Nc1cc(C)ccn1)=N\NC(=O)c1ccncc1,–,–,8.6,–,–
CCOC(=O)c1ccc(-c2ccc(CO)o2)cc1,–,–,33.6,?,83.7
CCCCCCN1C[C@H](n2cc(C3CC3)nn2)[C@@H](O)C[C@H]1c1ccc(Cl)cc1,·,16µM,·,·,·
Cc1cccc(-c2cc3nc(C)c(C)c(NCCCn4ccnc4)n3n2)c1,–,–,–,?,–
CC(CCl)n1c(=O)c2ccccc2n1C(=O)c1ccccc1 (stereo not given),–,·,·,·,·
CCc1cccc(CC)c1NC(=O)CCCSc1nc2ccccc2s1,–,–,–,–,–
Oc1ccc(C=Nc2cccc3ncccc23)c(O)c1,–,–,–,–,–
O=C(Nc1ccccn1)c1ccc2c(c1)OCCO2,–,?,–,?,–
CC(=O)c1cccc(NC(=O)c2cc(-c3ccc4c(c3)OCCO4)on2)c1,·,–,·,–,·
CCCCNC(=S)NC(=O)c1ccccc1Br,–,–,18.2,–,81.6
O=C(N/N=C/c1ccncc1)c1ccc(NC(=O)c2cccc(Cl)c2)cc1,–,–,–,–,–
O=C(COC(=O)c1ccco1)Nc1ccc2c(c1)OCO2,–,–,25,–,53
SMILES,AMA1-RON2 inh,Lassa entry inh,CHX counter,MARV entry inh,Shiga toxin inh
FC(F)(F)c1cnc(N2CCN(C(=S)NCc3ccccc3)CC2)c(Cl)c1,?,?,–,13µM,–
C/C=C/c1cccc(-c2nc(C(=O)NC3Cc4ccccc4C3)cc3c2[C@@H](CCO)N(C(C)=O)C3)c1,–,·,·,·,·
Nc1nc2c(C(=O)N3CCOCC3)nnn2c2ccccc12,–,–,21.4,–,60.4
NC(=S)N/N=C/c1ccc(-c2ccc(SC(F)F)cc2)o1,–,?,38,?,41
Cc1csc(NC(=O)c2cnccn2)n1,–,–,45,–,–
O=C(COc1ccccc1C(=O)c1cnn(-c2ccccc2)c1)Nc1ccccc1,–,–,21,?,–
O=C(C[C@H]1C(=O)N(CCc2ccccc2)C[C@@H]1c1ccccc1)Nc1ccccc1,–,·,·,·,·
C#CCN(CC(=O)OCC)S(=O)(=O)CCNC1CC1,–,·,·,·,·
Cc1cccc(-c2nc(CCNC(=O)c3ccccc3Br)cs2)c1,·,–,·,·,·
Cc1ccc(NC(=O)N2CCC(NC(=O)C(C)(C)C)CC2)cc1,–,–,17,–,–
C=CCOc1c(Br)cc(CNc2ccc3[nH]c(=O)[nH]c3c2)cc1OCC,–,–,–,?,–
COc1ccc2c(c1)CC(C(=O)NCCCN1CCN(c3ccc(F)cc3)CC1)CO2 (stereo not given),·,–,·,·,·
CC(C)(C)c1ccc(C(O)c2ncc(-c3ccccc3F)[nH]2)cc1 (stereo not given),–,·,·,·,·
CCCC(=O)Nc1cccc(-c2cn3cccnc3n2)c1,–,?,22.9,?,–
CC(=O)c1ccc(NC(=O)N2CCc3ccccc3C2)cc1,–,–,29,–,109
O=C(Nc1nnc([C@@H]2C[C@H](O)[C@@H](CO)O2)s1)NC1CCCCC1,–,·,·,·,·
CSCC[C@H](NC(=O)[C@H](Cc1ccc(OS(=O)(=O)O)cc1)NC(=O)[C@@H](N)CC(=O)O)C(=O)NCC(=O)N[C@@H](Cc1c[nH]c2ccccc12)C(=O)N[C@@H](CCSC)C(=O)N[C@@H](CC(=O)O)C(=O)N[C@@H](Cc1ccccc1)C(N)=O,·,·,–,·,–
